14-3-3 PPI: alters human 14-3-3 gamma binding to Raf peptide | P61981 | FP, 14-3-3gamma / TMR-pS259-Raf peptide binding | inhibition, % at 40 µM | 160,000 compounds, 0.19% hits | AID 422; in the data active = inhibition above about 30%
Target sequence (P61981 whole entry, looked up): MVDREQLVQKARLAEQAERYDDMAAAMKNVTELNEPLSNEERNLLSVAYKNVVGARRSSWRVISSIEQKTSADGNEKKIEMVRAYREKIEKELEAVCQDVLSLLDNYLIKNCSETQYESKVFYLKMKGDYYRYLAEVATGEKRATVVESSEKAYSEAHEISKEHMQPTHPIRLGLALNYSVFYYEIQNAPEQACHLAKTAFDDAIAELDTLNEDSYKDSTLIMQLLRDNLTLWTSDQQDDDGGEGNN
Hits are given with their value; 0 = inactive. Shown is part of a subset that was picked to be rich in hits.

SMILES	14-3-3 PPI
Cc1ccc(-n2c(C=Cc3cccc(F)c3)nc3ccccc3c2=O)cc1	0
CN1C(=O)C(Cc2cccc3ccccc23)C(=O)N(C)C1=O	0
C=CCN1C(=O)NC(=O)C(Cc2ccc(OC)c(OC)c2)C1=O (stereo not drawn)	0
COc1cc(OC)c(OC)cc1CC1C(=O)N(C)C(=O)N(C)C1=O	66
CCCN(CCC)c1ccc([N+](=O)[O-])c2nonc12	0
Nc1ccc2nonc2c1[N+](=O)[O-]	31
COc1cc(CC2C(=O)N(C)C(=O)N(C)C2=O)ccc1OCc1ccccc1	0
C=CCN1C(=O)C2(C(C(=O)OC(C)C)=C(C)OC(N)=C2C(=O)OCC)c2ccccc21 (stereo not drawn)	0
CC1CCN(Cc2nc3ccc([N+](=O)[O-])cc3c(=O)n2-c2ccccc2F)CC1	0
O=C(c1cn(CCCOc2ccccc2)c2ccccc12)C(F)(F)F	0
O=[N+]([O-])c1c(NCCO)ccc2nonc12	0
CNCCc1c[nH]c2ccccc12	0
CN1C(=O)C(Cc2c[nH]c3ccccc23)C(=O)N(C)C1=O	82
CC1N=C(c2ccccc2)c2ccccc2N(Cc2ccccc2Cl)C1=O (stereo not drawn)	0
COc1ccc(CNCCc2cccc(F)c2)c(OC)c1OC	0
